Data taken from PubChem BioAssay AID1159580 (chemical genetic matrix, 2015).
In all, about 5,500 compounds went through this assay and about 2,000 (36%) were called active. Roughly 18% stayed inconclusive and do not appear here. Some of the results follow. A number with no mark means an inactive call. Cut-off read from the data, not from the text of the source: active = normalized growth mostly below about 0.91 (no sharp cut-off); inconclusive = no clear call, values can overlap the other calls; inactive = mostly above about 0.92.

Test: chemical genetic growth profiling, strain panel (AID 1159580);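 note: tested at 20 µM; growth read once vehicle control cultures reached saturation at 30 °C; 1 = growth at the plate median or of vehicle wells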
Details: growth OD

## Cc1cc2c3c(c1)c(O)cc(=O)n3CCC2
S. cerevisiae deletion strains, locus YAL013W, strain DEP1, stronger effect = lower value
  normalized growth: 0.967
S. cerevisiae deletion strains, locus YBR229C, strain ROT2, stronger effect = lower value
  normalized growth: 0.989
S. cerevisiae deletion strains, locus YDL101C, strain DUN1, stronger effect = lower value
  normalized growth: 0.981
S. cerevisiae deletion strains, locus YDL134C, strain PPH21, stronger effect = lower value
  normalized growth: 0.968
S. cerevisiae deletion strains, locus YDR150W, strain NUM1, stronger effect = lower value
  normalized growth: 1
S. cerevisiae deletion strains, locus YEL061C, strain CIN8, stronger effect = lower value
  normalized growth: 1.01
S. cerevisiae deletion strains, locus YGR078C, strain PAC10, stronger effect = lower value
  normalized growth: 0.991
S. cerevisiae deletion strains, locus YGR229C, strain SMI1, stronger effect = lower value
  normalized growth: 0.974
S. cerevisiae deletion strains, locus YHR030C, strain SLT2, stronger effect = lower value
  normalized growth: 0.518 (active)
S. cerevisiae deletion strains, locus YHR087W, strain rtc3, stronger effect = lower value
  normalized growth: 0.991
S. cerevisiae deletion strains, locus YJL187C, strain SWE1, stronger effect = lower value
  normalized growth: 0.984
S. cerevisiae deletion strains, locus YJR043C, strain POL32, stronger effect = lower value
  normalized growth: 0.984
S. cerevisiae deletion strains, locus YJR075W, strain HOC1, stronger effect = lower value
  normalized growth: 1
S. cerevisiae deletion strains, locus YKL190W, strain CNB1, stronger effect = lower value
  normalized growth: 0.988
S. cerevisiae deletion strains, locus YLR039C, strain RIC1, stronger effect = lower value
  normalized growth: 0.544 (active)
S. cerevisiae deletion strains, locus YLR058C, strain SHM2 (second series), stronger effect = lower value
  normalized growth: 0.995
S. cerevisiae deletion strains, locus YLR085C, strain ARP6, stronger effect = lower value
  normalized growth: 0.968
S. cerevisiae deletion strains, locus YLR262C, strain YPT6, stronger effect = lower value
  normalized growth: 0.549 (active)
S. cerevisiae deletion strains, locus YML094W, strain GIM5, stronger effect = lower value
  normalized growth: 1.02
S. cerevisiae deletion strains, locus YMR219W, strain ESC1, stronger effect = lower value
  normalized growth: 0.969
S. cerevisiae deletion strains, locus YMR263W, strain SAP30, stronger effect = lower value
  normalized growth: 0.968
S. cerevisiae deletion strains, locus YNL128W, strain TEP1, stronger effect = lower value
  normalized growth: 0.989
S. cerevisiae deletion strains, locus YNL153C, strain GIM3, stronger effect = lower value
  normalized growth: 0.971
S. cerevisiae deletion strains, locus YNL298W, strain CLA4 (second series), stronger effect = lower value
  normalized growth: 1.01
S. cerevisiae deletion strains, locus YNL322C, strain KRE1, stronger effect = lower value
  normalized growth: 0.993
S. cerevisiae deletion strains, locus YNR030W, strain Alg12, stronger effect = lower value
  normalized growth: 0.989
S. cerevisiae deletion strains, locus YOL006C, strain TOP1, stronger effect = lower value
  normalized growth: 1.03
S. cerevisiae deletion strains, locus YPL055C, strain LGE1, stronger effect = lower value
  normalized growth: 0.88
S. cerevisiae deletion strains, locus YPL241C, strain CIN2, stronger effect = lower value
  normalized growth: 0.96
S. cerevisiae deletion strains, locus YPR135W, strain CTF4, stronger effect = lower value
  normalized growth: 0.918
S. cerevisiae strains, strain wild type, stronger effect = lower value
  normalized growth: 0.967
